Test results as given in PubChem BioAssay (NCATS).
Inconclusive results are not listed. Active and inactive are the calls of the source. Calls come from the whole dose curve; as a rule, active = well fitted activation curve with a large enough effect; inconclusive = small, poorly fitted or top-dose-only effect, or another doubt; inactive = no such curve, though single readings can be large or run the other way.

Target: Rap guanine nucleotide exchange factor 3 (Homo sapiens) (UniProt O95398)
Assay: Counterscreen qHTS for agonist of cAMP-regulated guanine nucleotide exchange factor 3 (EPAC1) (AID 1645889); note: % of control where 0% means no effect; nearly all actives have a fitted effect of over 40% in size
Conditions: EPAC1 Rap1B-BODIPY-GDP exchange, fluorescence; series mostly up to 154 µM; activation: at the top concentration
Method in brief: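 Rap1B–BODIPY-GDP (250 nM) with 50 uM GDP; compounds pin-transferred to 9.74 nM–152 uM final (activator) or from 7.32 nM upwards (inhibitor). Fluorescence Ex/Em 480/540 nm read at 5 and 30 min, then after adding cAMP or buffer, at room temperature.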

SMILES | activation
CCOC(=O)c1c(C)[nH]c(C)c1C(=O)COC(=O)c1cc(OC)cc(OC)c1 | 19.4% (inactive)
C=CC[C@@H](Cc1ccc(F)cc1)C(=O)OC[C@@H]1CCCN1C(=O)[C@@H](CC=C)CC(=O)N(CCO)Cc1ccccc1 | 7.99% (inactive)
COc1ccccc1NS(=O)(=O)c1ccc2ccccc2c1 | 16.4% [at 30.8 µM] (inactive)
CN1C(=O)/C(=C2/C=Cc3ccccc3N2CCCS(=O)(=O)O)SC1=S | -20.7% (inactive)
COc1ccc(CN(C)C(=O)c2ccc(OCC(=O)Nc3cccc(C(F)(F)F)c3)c(OC)c2)c(OC)c1 | -8.1% (inactive)
O=C(NC1CCCCC1)C(c1ccc(C(F)(F)F)cc1)n1c(=O)c(-c2ccco2)nc2ccccc21 (configuration not stated) | 31.4% (inactive)
CC(C)CCNC(=O)C(CC(C)C)N(Cc1ccc2c(c1)OCO2)C(=O)c1snc(C(N)=O)c1N (configuration not stated) | -13.6% (inactive)
O=C(Nc1ncccc1O)c1c(O)c2ccccc2[nH]c1=O | 1.8% (inactive)
CN(CC(=O)Nc1ccc(F)cc1)C(=O)COc1ccc(C(=O)c2ccccc2)cc1 | 17.7% (inactive)
COC(=O)C1CCN(c2nc3ccccc3nc2C(C#N)C(=O)NCCc2ccccc2)CC1 (configuration not stated) | 22.6% (inactive)
COc1ccccc1-c1nc2ccccc2n(CC(C)C)c1=O | 11.9% (inactive)
CCOC(=O)C(C)Sc1ncc(OC)c(Sc2ccc(Cl)cc2)n1 (configuration not stated) | 10.9% (inactive)
CCCN(CC(=O)Nc1ccccc1C)C(=O)c1oc2ccc(OCC)cc2c1C | 20.5% (inactive)
CC1COc2ccccc2N1S(=O)(=O)c1ccc(Cl)cc1 (configuration not stated) | 3.53% (inactive)
CN(CC(=O)Nc1ccccc1Cl)C(=O)c1ccc(-c2cccc(C(F)(F)F)c2)o1 | -33.1% (inactive)
CCCCC[C@H](C)N1C[C@@H](COCc2ccccc2)Oc2cc(N3CC[C@H](N(C)C)C3)ccc2S1(=O)=O | -11.3% (inactive)
Cc1ccc(S(=O)(=O)N2CCOCC2)cc1NC(=O)COC(=O)CCOc1ccc(C(C)(C)C)cc1 | -36.2% (inactive)
